# An excerpt weighted towards active compounds, which were near 5% of everything screened.
# UCHL1 inh: blocks human UCHL1 ubiquitin-rhodamine cleavage; P09936; purified UCHL1, Ub-rhodamine cleavage fluorescence; inhibition, % at 20 µM; 47,000 compounds, 0.2% hits; AID 1645859
# USP10 inh: blocks human USP10 ubiquitin-rhodamine cleavage; purified USP10, Ub-rhodamine fluorescence, 60 min; inhibition, % at 20 µM; 47,000 compounds, 1.1% hits
# Target sequence (Q14694 whole entry, looked up): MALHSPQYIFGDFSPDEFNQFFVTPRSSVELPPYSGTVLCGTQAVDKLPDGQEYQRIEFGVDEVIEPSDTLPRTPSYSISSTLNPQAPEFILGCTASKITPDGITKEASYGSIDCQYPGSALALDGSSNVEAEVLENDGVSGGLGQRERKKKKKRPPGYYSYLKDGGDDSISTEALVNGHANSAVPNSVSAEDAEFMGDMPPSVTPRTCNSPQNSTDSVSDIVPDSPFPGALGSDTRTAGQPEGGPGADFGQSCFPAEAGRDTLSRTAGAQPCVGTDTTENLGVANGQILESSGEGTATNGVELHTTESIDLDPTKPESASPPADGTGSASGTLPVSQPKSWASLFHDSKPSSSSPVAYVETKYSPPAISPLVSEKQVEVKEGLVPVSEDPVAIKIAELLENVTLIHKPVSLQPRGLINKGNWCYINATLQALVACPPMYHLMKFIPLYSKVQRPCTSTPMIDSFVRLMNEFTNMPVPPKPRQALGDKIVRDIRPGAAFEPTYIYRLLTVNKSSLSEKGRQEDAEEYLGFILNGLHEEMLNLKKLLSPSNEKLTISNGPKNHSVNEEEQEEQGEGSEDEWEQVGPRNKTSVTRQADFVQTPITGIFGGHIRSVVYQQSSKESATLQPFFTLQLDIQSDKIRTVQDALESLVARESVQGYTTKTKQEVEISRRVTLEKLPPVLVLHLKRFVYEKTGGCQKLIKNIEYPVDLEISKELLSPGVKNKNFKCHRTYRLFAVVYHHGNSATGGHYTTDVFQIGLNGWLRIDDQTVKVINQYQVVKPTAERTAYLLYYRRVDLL
# USP7 block: inhibitors of human USP7 deubiquitinase; purified USP7, Ub-rhodamine cleavage fluorescence; Q93009; AID 1645854; inhibition, % at 20 µM; 47,000 compounds, 0.3% hits
# USP8 block: inhibitors of human USP8 deubiquitinase | P40818 | purified USP8, Ub-rhodamine cleavage fluorescence, 30 min | inhibition, % at 20 µM | 47,000 compounds, 4.2% hits
# * marks the source's active call; other numbers are inactive results; x = not tested or not shown. Cut-off read from the data, not from the text of the source: active = inhibition above about 30%; inactive = the rest.
SMILES,UCHL1 inh,USP10 inh,USP7 block,USP8 block
Oc1ccccc1-c1nc2ccc(Cl)cn2c1NCCc1ccccc1,-0.1,6.9,-17.8,77.8*
Cc1nn(-c2ccc(Cl)cc2)c2[nH]c(=O)c(CNc3ccccc3)cc12,2.2,6.3,5.2,80.1*
COC(=O)c1ccccc1NC(=O)c1sccc1Oc1ccc(F)cc1[N+](=O)[O-],5.9,2.4,9.9,12.3
O=C(c1ccc2c(c1)OCO2)[C@@H]1[C@H](C(=O)OC(c2ccccc2)c2ccccc2)N2c3ccccc3C=CC2[C@@]12C(=O)Nc1ccccc12 (stereo partly specified),-26.4,-5.3,-23.7,18.6
Cc1cc(C)c(C#N)c(OCc2ccccc2Cl)n1,3.1,4.4,-13.6,27.5
CSc1ccc(/C=C/c2nc(-c3ccccc3O)n[nH]2)cc1,9.8,20.6,4.2,64.4*
COc1cccc2cc(C(=O)C3=C(O)C(=O)N(CCCN(C)C)C3c3ccco3)oc12 (stereo unspecified),0.0,-4.7,0.9,43.9*
Cc1ccccc1-c1noc(-c2cn(Cc3ccc(NC(=O)Cc4ccccc4)cc3)cn2)n1,0.2,14.6,-2.4,37.5*
O=C(COc1ccc(Cl)cc1)Nc1ccc(S(=O)(=O)Nc2ccccc2)cc1,3.4,26.0,3.8,8.5
O=C(CC1Nc2ccccc2OC1=O)Nc1ccccc1F (stereo unspecified),-1.0,-1.9,-2.8,-150.2
Cc1cccc(-c2noc(Cn3c(=O)[nH]c4cc5c(cc4c3=O)OCO5)n2)c1,-1.5,19.5,1.9,55.0*
Cc1nn(-c2ccc(Cl)cc2)c2[nH]c(=O)c(CNCCc3ccccc3)cc12,-0.2,4.1,0.2,78.3*
CC1CCN(C(=O)Nc2ccc3ccccc3c2)Cc2nc3ccccc3n21 (stereo unspecified),0.5,4.8,-0.2,-125.8
Cn1c(=O)c2c(-c3ccccc3)n(-c3ccc4c(c3)OCCO4)cc2n(C)c1=O,-4.6,-0.5,-12.3,74.4*
O=C(CC1C(=O)N(Cc2cccnc2)c2nc3ccccc3n21)Nc1cccc2ccccc12 (stereo unspecified),1.1,-1.6,-9.0,-37.4
CC(C)OC(=O)c1cc2c(ccn2C)n1CC(=O)N1CCCC1,-9.3,-6.0,-11.1,-12.8
CCN1CCN(c2ccc(-c3ccc(OC)c(S(=O)(=O)N4CCCC4)c3)nn2)CC1,-2.1,-0.4,2.8,-4.7
COc1cc2c(=O)n(CCC(=O)NC3CCCC3)c(=O)n(CC(=O)Nc3cccc(Cl)c3)c2cc1OC,7.2,30.5*,-6.9,-28.8
O=C(CSc1ccc2nnc(-c3ccccc3)n2n1)c1ccccc1,3.4,2.4,6.1,78.7*
Cn1cc2nc(SCC(=O)NCc3ccccc3Cl)n(CC3CC3)c(=O)c2n1,-0.9,3.1,-2.6,42.2*
Cc1ccc(C)c(NC(=O)COc2coc(CN3CCc4ccccc4C3)cc2=O)c1,-1.5,-3.3,-4.1,0.9
Cc1cccc(O)c1C(=O)OC(C)c1cccc2nc3c(C(=O)O)cc4c(c3nc12)C(C)c1cccc2c1N4c1cccc(C(=O)O)c1N2 (stereo unspecified),95.2*,98.7*,99.5*,95.2*
CC(C)c1ccc(Nc2cc(C(=O)N3CCOCC3)c3ccccc3n2)cc1,6.2,2.2,4.4,-12.1
Cc1cccc(NC(=O)Cn2cnc(-c3noc(-c4ccccc4)n3)c2)c1C,6.9,25.7,24.1,72.6*
Cc1ccc(NC(=O)N2CCN(C3=CC4=NCC(C)N4C=N3)CC2)c(C)c1 (stereo unspecified),2.5,3.1,6.9,17.3
SMILES,UCHL1 inh,USP10 inh,USP7 block,USP8 block
CC1(C)Oc2ccc(C(=O)N3CCC([C@@H]4NC(=O)N[C@H]5OCCC[C@H]54)CC3)cc2NC1=O,4.9,3.0,12.9,0.7
CC1CCCCN1CCNC(=O)C1CCCN(c2cnc3nccnc3c2)C1 (stereo unspecified),-45.5,-5.7,-49.7,-105.7
CSc1nc2ncn(CC(=O)Nc3cc(C)cc(C)c3)c(=O)c2s1,-4.6,-3.7,1.5,-15.7
Cc1ccc(NC(=O)C2C3C=CC4(O3)C2C(=O)N(CCc2ccccc2)C4C(=O)NC2CCCCC2)cc1Cl (stereo unspecified),0.3,25.3,-3.4,33.9*
CCn1cc2c(n1)c(=O)n(Cc1ccccc1)c(=O)n2CC(=O)NCc1ccc(C)cc1,2.2,28.5,13.5,60.5*
COc1ccc(NC(=O)Cn2c(=O)n(Cc3ccco3)c(=O)c3ccc(C(=O)NC4CCCC4)cc32)cc1,0.7,49.0*,13.3,60.2*
O=C(/C=C/c1cnc2ccccc2c1)NCc1ccccc1,-0.5,2.7,4.1,3.5
COc1ccc(CCNC(=O)CSc2nc3c(cnn3-c3ccc(C)cc3)c(=O)[nH]2)cc1OC,-3.1,0.0,1.5,-3.2
Cc1ccc(NC(=O)CCC(=O)N(c2ccccc2)c2ccccc2)c(F)c1,1.9,4.4,-16.6,12.3
COc1ccc(/C=C2\NC(=O)[C@H]3Cc4ccccc4CN3C2=O)cc1,0.4,10.2,9.9,45.6*

# Bioassay records: PubChem, Buhrlage Lab, Dana-Farber Cancer Institute and Novartis Institutes for BioMedical Research (Cambridge, Mass)
